Screening data from PubChem.
Rows were chosen to be rich in hits. Some 17% of all compounds tested hit in one or more screens of this group.
TGFb SMAD3 inh = TGF-b pathway inhibition; Potency, µM (series often up to 46.1 µM), actives largely listed as inhibitors; AID 588855; HepG2 CAGA-GFP TGF-b/SMAD3 reporter, GFP fluorescence, 18 h; TGF-beta stimulated, 500 pg/mL final; 1.2% of 410,000 active; further: nearly all actives have a fitted effect of over 65% in size
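Using HEPG2 CAGA-GFP reporter cells at 1000 cells/well, we pinned test compounds, stimulated with recombinant TGF-beta (500 pg/mL final) and measured total well GFP after 18 h.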
TDP1 cell noCPT = qHTS for Inhibitors of human tyrosyl-DNA phosphodiesterase 1 (TDP1): qHTS in cells in absence of CPT; AID 686978, 2013; 15% of 420,000 active; DT40 Tdp1-/- hTDP1 cells, no CPT, ATP luminescence, 48 h; Potency, µM (doses to about 46.2 µM), hits mostly inhibitors; further: nearly all actives have a fitted effect of over 55% in size
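Luminescent ATP content (CellTiter-Glo) served as the growth readout. Knockout chicken DT40 cells expressing human TDP1 were exposed to compounds without camptothecin for a minimum 48 hr at 37 °C.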
ATXN viability = cell viability loss in ATXN counter-screen; S2 cells (HEK-293 line with an ATXN2-luciferase reporter) viability, CellTiter-Fluor protease fluorescence, 24 h; Potency, µM (top dose mostly 56.7 µM), actives largely listed as cytotoxic; 0.49% of 400,000 active; AID 651635; further: nearly all actives have a fitted effect of over 40% in size
ATXN2 expr inh = ATXN2 expression inhibition; HEK-293 ATXN2-luciferase reporter, luminescence, 24 h; Potency, µM (titrated, usually from 57 µM), most hits filed as inhibitors; 0.72% of 360,000 active; further: nearly all actives have a fitted effect of over 55% in size
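ATXN2-luciferase reporter cells (luciferase flanked by upstream and downstream ATXN2 gene portions) were treated 24 h at 37 °C with compounds at up to 57 uM. SteadyGlo luminescence gave expression; GF-AFC fluorescence gave viability.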
TDP1 cell CPT = growth inhibition of DT40 Tdp1-/-;hTDP1 cells with camptothecin (screen for TDP1 inhibitors); Potency, µM (series often up to 46.2 µM), most hits filed as inhibitors; 12% of 420,000 active; chicken DT40 Tdp1-/-;hTDP1 cells + 20 nM CPT, ATP luminescence, 48 h; further: nearly all actives have a fitted effect of over 55% in size
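Chicken DT40 Tdp1-/- cells stably complemented with human TDP1 were seeded at 400 cells/well in medium containing 20 nM camptothecin, exposed to pin-transferred compounds, and grown at 37 °C for at least 48 hr. Viability was read as ATP luminescence.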
HepG2 viability = kills HepG2 cells in TGF-b inhibitor counter-screen | 0.76% of 410,000 active | HepG2 CAGA-GFP viability, ATP luminescence, 18 h | AID 588856 | Potency, µM (highest dose often 46.1 µM), hits mostly cytotoxic
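CellTiter-Glo luminescence gave cytotoxicity after 18 hours at 37 degrees C. The cells were HepG2 CAGA-GFP in 1% FBS DMEM, stimulated with 500 pg/mL TGF-beta after compound addition. %Activity was normalised to no-cell wells (complete cell-killing) and DMSO (no toxicity), and curves were fitted and classified.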
Of the large screens only hits and unclear results are named; the others gave an inactive call; ! = not confirmed by another sample. The call rests on the fitted dose curve; in most records, active means well fitted curve in the direction sought with a large enough effect; inconclusive means small, poorly fitted or top-dose-only effect, or another doubt; inactive means no such curve, though single readings can be large; an effect the other way counts as inactive or inconclusive.

COc1ccc(C2=CC(=O)C[C@H](COCc3ccccc3)N(C(=O)OC(C)(C)C)O2)cc1	TGFb SMAD3 inh inconclusive, TDP1 cell noCPT 18µM, TDP1 cell CPT inconclusive
O=c1[nH]c2cc3c(cc2cc1CN(CCCO)Cc1nnnn1Cc1ccc(F)cc1)OCO3	TDP1 cell noCPT 12µM, TDP1 cell CPT inconclusive
CCOc1ccc(NC(=O)CN(C)CC(=O)NC2CCCc3ccccc32)cc1OCC (configuration not stated)	ATXN viability inconclusive
COc1ccccc1CNC(=O)C1(C)CCN1Cc1ccc2ccccc2c1 (configuration not stated)	TGFb SMAD3 inh inconclusive
COc1ccc(-c2n[nH]c(C(F)(F)F)c2-c2cc3ccccc3o2)c(O)c1	TGFb SMAD3 inh inconclusive, TDP1 cell noCPT 15µM, ATXN viability inconclusive, ATXN2 expr inh inconclusive, TDP1 cell CPT 13µM, HepG2 viability 13µM
CCOc1cccc(C2C=C(c3ccc4c(c3)OCO4)NC(c3cccc(Br)c3)N2)c1O (configuration not stated)	TGFb SMAD3 inh inconclusive, TDP1 cell noCPT 10µM, TDP1 cell CPT 10µM (no result: ATXN viability, ATXN2 expr inh)
CCOC(=O)N/N=C(\C)c1ccc(C)o1	none
Nc1[nH]c(=O)ncc1F	none
COc1cc(C2C(=O)N(C3CCCCCC3)CC(=O)N2CCC2=CCCCC2)ccc1OC(C)C (configuration not stated)	TDP1 cell noCPT 20.6µM, TDP1 cell CPT 18.4µM (no result: ATXN viability, ATXN2 expr inh)
CCCN[C@H]1CCc2nc(N)sc2C1	TDP1 cell noCPT 17µM!, TDP1 cell CPT inconclusive
CCOc1ccc(NC(=O)c2c(NC(=O)c3ccccc3Br)sc3c2CCC(C)C3)cc1 (configuration not stated)	TDP1 cell noCPT inconclusive, TDP1 cell CPT inconclusive (no result: ATXN viability, ATXN2 expr inh)
CCC(C(=O)Nc1cc(C(F)(F)F)ccc1Cl)n1nc(C)c2sc3ccccc3c2c1=O (configuration not stated)	TDP1 cell noCPT 16µM, TDP1 cell CPT 23µM (no result: ATXN viability, ATXN2 expr inh)
Cc1ccc(-c2noc(C(C)NC(=O)c3ccco3)n2)cc1 (configuration not stated)	TGFb SMAD3 inh inconclusive, TDP1 cell noCPT 12µM, ATXN viability inconclusive, TDP1 cell CPT 16µM
OC(c1ccc(F)c(F)c1)c1ncc(-c2cccc(F)c2)[nH]1 (configuration not stated)	TDP1 cell CPT inconclusive
CCCC1=Nc2cc(C(=O)N3CCCC3)ccc2Sc2ccc(C)cc21	TDP1 cell noCPT inconclusive, TDP1 cell CPT inconclusive
O=C(NCc1ccc(Cl)cc1)c1cc([N+](=O)[O-])ccc1Cl	none
Cc1ccn2cc(-c3cccc(S(=O)(=O)N4CC(C)OC(C)C4)c3)nc2c1 (configuration not stated)	TGFb SMAD3 inh inconclusive, TDP1 cell noCPT inconclusive, TDP1 cell CPT inconclusive (no result: ATXN2 expr inh)
CCCCN(CC)CCNC(=O)c1cc2c(=O)n(CC)c3ccccc3c2s1	TDP1 cell noCPT 21µM, TDP1 cell CPT 16µM, HepG2 viability 13µM!
CCOc1ccc(S(=O)(=O)N2CCOCC2)cc1NC(=O)CSCc1ccc(C)cc1	TDP1 cell noCPT 4.61µM, ATXN viability inconclusive, TDP1 cell CPT 5.17µM (no result: ATXN2 expr inh)
CN(C(=O)c1cccc(NC(=O)Cc2ccc(NC(=O)C3CCCN(C(=O)C4CCCCC4)C3)cc2)c1)C1CCCC1 (configuration not stated)	TGFb SMAD3 inh inconclusive, TDP1 cell noCPT inconclusive, TDP1 cell CPT inconclusive
CCc1c(-c2ccc(Cl)cc2)ncn1Cc1cccc(-c2ccccc2)c1	TDP1 cell noCPT 7.3µM, TDP1 cell CPT 6.5µM (no result: TGFb SMAD3 inh, ATXN viability, ATXN2 expr inh, HepG2 viability)
O=C1CC/C=C\C[C@@H](CC(=O)N(CCO)Cc2ccccc2)C(=O)N[C@H](Cc2c[nH]c3ccccc23)CO1	TDP1 cell noCPT inconclusive, TDP1 cell CPT 16µM
CCSc1nnc(-c2cccc(S(=O)(=O)N(CC)CC)c2)n1Cc1ccccc1	TDP1 cell noCPT 18µM, ATXN viability inconclusive, TDP1 cell CPT 11µM
CC(C)C[C@H]1CN(CCCC[C@H]2CNC(=O)C(=O)N2CC2CCCCC2)C(=O)C(=O)N1CCc1ccccc1	TDP1 cell noCPT inconclusive, TDP1 cell CPT inconclusive (no result: TGFb SMAD3 inh, HepG2 viability)
O=C(CCn1c(=O)c2cccn2c2cccnc21)NCc1ccc(Cl)cc1	TDP1 cell noCPT inconclusive (no result: ATXN viability, ATXN2 expr inh)
COc1ccccc1Nc1ccc(NS(=O)(=O)c2ccc(C(C)=O)cc2)cc1	TDP1 cell noCPT 16µM
Cc1c(CN2CCC(CO)(Cc3cccc(C(F)(F)F)c3)CC2)c2ccccc2n1C	TGFb SMAD3 inh inconclusive, TDP1 cell noCPT 16.4µM, ATXN2 expr inh 35.5µM, TDP1 cell CPT 23.1µM, HepG2 viability 25.1µM (no result: ATXN viability)
COc1ccc(S(=O)(=O)N(CC(=O)Nc2ccccc2Br)Cc2ccccc2)cc1	TDP1 cell noCPT inconclusive, ATXN viability inconclusive, TDP1 cell CPT inconclusive
Cc1c(Cl)cccc1NC(=O)Cn1c(=O)n(Cc2nc(-c3ccccc3)no2)c(=O)c2cc3c(cc21)OCO3	TDP1 cell noCPT inconclusive, TDP1 cell CPT inconclusive
O=C(Nc1cccc(C(F)(F)F)c1)c1cccnc1N1CCN(CCO)CC1	ATXN viability inconclusive
CCn1c2ccccc2c2cc(NS(=O)(=O)c3ccccc3C)ccc21	TGFb SMAD3 inh inconclusive, TDP1 cell noCPT 21µM, TDP1 cell CPT inconclusive
Cc1cccc(CNc2cc(-c3ccccc3C)ncn2)c1	TDP1 cell noCPT 6.51µM, TDP1 cell CPT 14.6µM (no result: TGFb SMAD3 inh, ATXN viability, ATXN2 expr inh, HepG2 viability)
Cc1ccc(Cl)cc1-c1cc(C(=O)NCc2cccc(Cl)c2)[nH]n1	TGFb SMAD3 inh inconclusive, TDP1 cell noCPT inconclusive, ATXN viability inconclusive, ATXN2 expr inh inconclusive, TDP1 cell CPT 18µM
COc1ccccc1Oc1ccc(NC(=O)c2ccccc2)cc1	none
CCCN1C(=O)C(Cc2nc3ccccc3c(=O)n2CC)c2ccccc21 (configuration not stated)	TDP1 cell noCPT 5.17µM, TDP1 cell CPT inconclusive (no result: TGFb SMAD3 inh, ATXN viability, ATXN2 expr inh)
CCc1ccc(-c2cn3nc(C)c(C)nc3n2)cc1	ATXN2 expr inh 5.01µM (no result: ATXN viability)
Cc1cc2cc(C(c3nnnn3Cc3ccccc3)N3CCc4ccccc43)c(=O)[nH]c2cc1C (configuration not stated)	TGFb SMAD3 inh inconclusive, TDP1 cell noCPT inconclusive, TDP1 cell CPT inconclusive
COc1ccccc1NC(=O)CN(c1ccc(C(C)C)cc1)S(=O)(=O)c1c(C)noc1C	TDP1 cell noCPT 23µM, TDP1 cell CPT 18µM
COc1cccc(CN2CCN(C3CCN(c4ccccc4C)CC3)CC2CCO)c1 (configuration not stated)	TGFb SMAD3 inh inconclusive, TDP1 cell noCPT 18µM, TDP1 cell CPT inconclusive (no result: ATXN2 expr inh)
O=c1ccn([C@@H]2O[C@H](CNCC3=Cc4cc(O)ccc4OC3)[C@@H](O)[C@H]2O)c(=O)[nH]1	none
COc1ccc(CNc2ncc(-c3ccc(Cl)cc3)n2C)c(OC)c1OC	TDP1 cell noCPT inconclusive, TDP1 cell CPT inconclusive
COc1cccc(N2C(=O)C3C(C2=O)C3(c2ccccc2)c2ccccc2)c1 (configuration not stated)	TDP1 cell noCPT inconclusive
O=S(=O)(NCCc1csc2nc(-c3ccccc3)nn12)c1cccs1	TGFb SMAD3 inh inconclusive, TDP1 cell noCPT 16.4µM, TDP1 cell CPT inconclusive (no result: ATXN viability, ATXN2 expr inh)
